# Compound activity from PubChem.
# In the library only some 2.8% were active in any assay of this set; here they are far more common.
# Glyco luc inh = N-linked glycosylation inhibition; D54 ERlucT glycosylation luciferase reporter, 24 h; percent of 100 nM tunicamycin response; reporter increase, % at 12.5 µM; AID 588692; hit rate 0.23% among 360,000;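 active means mean luciferase reporter signal, scaled so untreated is 0 and the glycosylation-blocking control 100, at or above a set limit in every replicate; inconclusive means mean reaches the limit but not every replicate does; inactive means mean below the limit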;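 further: luciferase carries N-glycosylation sites so blocking glycosylation raises the light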
# HIV Env fusion = blocks HIV Env-driven cell-cell fusion. AID 651610. inhibition, % at 12.3 µM. HeLa-JRFL Env/CEM21 cell fusion, luciferase. hit rate 1.1% among 360,000;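 active means mean replicate inhibition score of at least 50 and every replicate individually at or above 50; inconclusive means only one of the two criteria met; inactive means mean below 50 and not all replicates reaching 50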
# NSD2 HMT inh = inhibitors of human histone methyltransferase NSD2 | inhibition, % at 12.5 µM | hit rate 0.54% among 310,000 | NSD2 peptide methylation, AlphaScreen, 120 min | O96028; in the data active means inhibition above about 50%
# PAX8 inh HTS = inhibitors of PAX8 transcriptional activity in RMG-I cells; RMG-I TPO-luciferase reporter, SteadyGlo, 24 h; inhibition, % at 12.6 µM; hit rate 1.2% among 360,000; AID 652154;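 active means mean replicate inhibition at least 60% with every replicate also reaching 60%; inconclusive means only one of the two criteria is met; inactive means mean below 60% and not all replicates reaching 60%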;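 further: luciferase light reporting Pax8 driven TPO promoter activity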
# Shn3 3UTR inh = reduces Shn3 3'UTR luciferase signal in osteoblasts | inhibition, % at 12.5 µM | hit rate 0.52% among 360,000 | Clone20 osteoblast Shn3 3'UTR firefly luciferase, 24 h;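 active means mean inhibition of at least 75% with every replicate also reaching 75%; inconclusive means mean inhibition at least 75% but some replicate below; inactive means mean inhibition below 75%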
# LMP1 NFkB inh = inhibitors of Epstein-Barr LMP1-induced NF-kappaB reporter; LMP1-induced NF-kappaB luciferase reporter cells, luminescence; inhibition, % at 12.5 µM; AID 504558; hit rate 0.69% among 350,000; in the data active means inhibition above about 41%; inconclusive means no clear call, values can overlap the other calls
# A number is an active result; . = inactive; ? = inconclusive; / = no result given; ! = a repeat was not active; [ ] = dose if it differs, or a comment.
SMILES,Glyco luc inh,HIV Env fusion,NSD2 HMT inh,PAX8 inh HTS,Shn3 3UTR inh,LMP1 NFkB inh
CN(C[C@H]1N[C@@H](CO)[C@@H]1c1ccc(C2=CCCC2)cc1)C(=O)c1cccc(F)c1,/,/,/,111,/,/
Cc1ccc2c(c1)COc1c3ccc(C(=O)O)cc3nn1-2,.,.,/,65,.,.
CC(=O)N(Cc1ccc(F)cc1)C1=C(NCc2ccccc2)C(=O)c2ccccc2C1=O,.,/,/,/,.,53.2
CCCCn1c(N)c(N(CC(C)C)C(=O)c2cccc(S(=O)(=O)N(C)c3ccccc3)c2)c(=O)[nH]c1=O,.,.,.,.,.,.
COc1ccc(-c2csc(NC(C)=O)n2)cc1OC,.,.,.,.,.,.
C[C@@H]1CN([C@H](C)CO)C(=O)c2cc(NC(=O)c3ccncc3)ccc2O[C@@H]1CN(C)C(=O)NC1CCCCC1,/,/,/,.,/,/
C/C(=N/NS(=O)(=O)c1ccc(C(C)C)cc1)c1ccncc1,.,.,.,/,.,.
CN1CCN(C(c2ccccn2)c2cc(Cl)c3cccnc3c2O)CC1 (stereo not drawn),.,.,.,.,.,.
C[C@@H]1CCCCO[C@H](CN(C)Cc2ccc3c(c2)OCO3)[C@H](C)CN([C@H](C)CO)C(=O)c2cc(NC(=O)Nc3ccc(F)cc3)ccc2O1,/,.,/,66,/,/
O=C(NCCSCc1ccccc1)c1ccc(C2SCC(=O)N2Cc2ccccc2)cc1 (stereo not drawn),.,64,.,/,.,.
Cc1ccc2c(CSc3nc4ccccc4c(=O)n3CCCO)cc(=O)oc2c1C,.,/,.,/,.,.
COc1ccc(NC(=O)N(C)C[C@H]2Oc3ccc(NC(=O)Nc4ccc(F)cc4)cc3CC(=O)N([C@@H](C)CO)C[C@H]2C)cc1,/,.,/,/,/,/
O=C(C[C@H]1C=C[C@@H](NC(=O)C2CCOCC2)[C@H](CO)O1)NCC1CC1,/,.,/,.,/,/
Cc1cc(NCCCn2ccnc2)n2ncc(-c3ccccc3)c2n1,.,/,.,/,.,50.3
C[C@@H]1CN([C@@H](C)CO)C(=O)c2cc(NC(=O)C3CCCCC3)ccc2O[C@@H](C)CCCCO[C@@H]1CN(C)CC1CCCCC1,/,.,/,.,/,/
C[C@@H]1CN([C@H](C)CO)C(=O)c2cc(/C=C/c3ccccc3)cnc2O[C@H]1CN(C)S(=O)(=O)c1ccccc1F,/,.,/,.,/,/
C[C@H](CO)N1C[C@H](C)[C@H](CN(C)C(=O)NC2CCCCC2)Oc2ccc(NC(=O)CCC(F)(F)F)cc2CC1=O,/,.,/,.,/,/
C[C@@H]1CN([C@H](C)CO)C(=O)c2c(c3ccccc3n2C)-c2ccccc2CO[C@H]1CN(C)S(=O)(=O)c1ccsc1,/,.,/,.,/,/
C[C@@H]1CN([C@H](C)CO)C(=O)c2cc(NC(=O)Nc3ccc(F)cc3)ccc2O[C@@H](C)CCCCO[C@H]1CN(C)Cc1ccc2c(c1)OCO2,/,.,/,66,/,/
CCOC(=O)N(C)c1c(CC)nc2c(OCc3cc(Cl)cc(Cl)c3)cccn12,.,56,.,.,.,/
O=S(=O)(N[C@@H]1CC[C@@H](CCn2cc(-c3ccccn3)nn2)O[C@@H]1CO)c1cccc(F)c1,/,.,/,.,/,/
C[C@H]1CN([C@@H](C)CO)C(=O)c2cccc(NS(=O)(=O)c3ccc(Cl)cc3)c2O[C@H]1CN(C)C(=O)Nc1ccc2c(c1)OCO2,/,.,/,.,/,/
c1ccc2c(c1)ncn2CCCCOc1ccc2c(c1)CCC2,.,88,.,/,.,.
CC=Cc1ccc2n(c1=O)C[C@H]1[C@H](CO)[C@@H](C(=O)NCC)[C@@H]2N1C(=O)c1ccc(F)cc1 (mixture of isomers),/,/,/,.,/,/
COc1cccc(/C=N/NC(=S)Nc2cccc(S(=O)(=O)N(C)C)c2)c1,.,.,.,.,.,.
SMILES,Glyco luc inh,HIV Env fusion,NSD2 HMT inh,PAX8 inh HTS,Shn3 3UTR inh,LMP1 NFkB inh
Cc1noc(C)c1S(=O)(=O)Nc1ccc2c(c1)C(=O)N([C@@H](C)CO)C[C@H](C)[C@@H](CN(C)C(=O)Nc1ccc(C(F)(F)F)cc1)OCCCC[C@H](C)O2,/,57.2[16.7 µM],/,107.2,/,/
CCn1c(COc2ccc(Cl)cc2)nnc1SCc1nc2ccccc2[nH]1,.,114,.,/,.,.
C[C@@H]1CN([C@H](C)CO)C(=O)c2cc(NS(=O)(=O)c3cn(C)cn3)ccc2O[C@H]1CN(C)CC1CCCCC1,/,.,/,/,/,/
Cc1c(C)c2ccc(OCC(=O)Nc3ccccn3)c(C)c2oc1=O,.,83,/,.,94,.
O=Cc1ccc(O)c2ncccc12,.,/,.,/,.,59.4
COc1ccc(S(=O)(=O)Nc2ccc3c(c2)CC(=O)N([C@H](C)CO)C[C@H](C)[C@H](CN(C)S(=O)(=O)c2ccc(F)cc2)O3)cc1,/,91.0[16.7 µM],/,.,/,/
C[C@H](CO)N1C[C@H](C)[C@H](CN(C)Cc2ccc(C(F)(F)F)cc2)OCCCC[C@H](C)Oc2ccc(NC(=O)NC3CCCCC3)cc2C1=O,/,72[16.7 µM],/,91,/,/
COc1ccc(CCNC(=O)C2CCN(Cc3nc(-c4ccccc4C)oc3C)CC2)cc1OC,.,56.8,.,/,.,.
CC(=O)N(C1=C(Cl)C(=O)c2ccccc2C1=O)C1CCCCC1,.,.,/,99,.,.
O=C(c1cccc(F)c1)N1CC2(C1)[C@H](c1ccccc1)[C@@H](CO)N2C(=O)C1CCCCC1,/,/,/,.,/,/
COc1ccccc1NC(=O)C(=O)Nc1ccc2c(c1)N(C(=O)C1CC1)CCC2,.,.,.,79,.,.
C[C@H](CO)N1C[C@H](C)[C@@H](CN(C)C(=O)Nc2cccc3ccccc23)OCCCC[C@H](C)Oc2ccc(NS(=O)(=O)c3ccc(Cl)cc3)cc2C1=O,/,.,/,.,/,/
COc1ccc2nc(C)cc(N/N=C/c3ccc(F)cc3)c2c1,.,90,/,.,.,.
Cc1ccc(-c2c[n+](CC(=O)N3c4ccccc4Sc4ccccc43)c3n2CCC3)cc1,.,.,.,91,.,.
CC1(C)N=C(N)N=C(N)N1c1cccc(CC(=O)Nc2ccccc2)c1,.,.,.,.,.,.
CCC(C)Nc1nc(-c2ccccn2)nc2ccccc12 (stereo not drawn),.,?,.,.,?,48
CCOC(=O)c1ccsc1NC(=O)CCS(=O)(=O)c1ccccc1,.,/,.,64,.,.
C[C@H](CO)N1C[C@H](C)[C@@H](CN(C)Cc2ccccc2)Oc2cc(C3=CCCC3)ccc2S1(=O)=O,/,55[16.7 µM],/,/,/,/
C[C@H](NC(=O)C[C@H]1CC[C@H](NC(=O)C2CC2)[C@H](CO)O1)c1ccccc1,/,.,/,.,/,/
CC(Nc1nc(-c2ccccc2O)nc2ccccc12)c1ccccc1 (stereo not drawn),29,.,/,.,.,.
COc1cc(-c2noc(C)c2/C=C/c2ccc(C(=O)O)cc2)cc(OC)c1OC,.,/,/,.,.,.
C=C[C@@H](CO)NS(=O)(=O)c1ccc(Br)cc1,/,.,/,.,/,/
C[C@@H]1CN([C@H](C)CO)C(=O)c2cc(C#Cc3ccncc3)cnc2O[C@@H]1CN(C)S(=O)(=O)c1ccccc1F,/,60[16.7 µM],/,/,/,/
Cc1cccc(NC(=O)CSc2nc3ccccc3c(=O)n2C)c1C,.,.,.,.,87,.
CCCCCn1c(=N)n(CC(O)COc2ccccc2OC)c2ccccc21 (stereo not drawn),.,.,/,.,86!,.
CN(C(=O)COC(=O)C1CCN(S(=O)(=O)c2c(Cl)cccc2Cl)CC1)C1CCS(=O)(=O)C1 (stereo not drawn),.,.,.,112.7,.,.
Oc1ccc2ccccc2c1C=NNc1ccccn1,.,.,.,.,.,58
